# The list is not random: actives were taken first. Their share in the collection is about 21%.
# DRD3 antagonist: blocks the human D3 dopamine receptor. P35462. max response, negative = inhibition, %. 360,000 compounds, 2.5% hits. D3R cells, DiscoveRx beta-arrestin luminescence, antagonist mode; active compounds read low; in the data active = max response below about -50%; inconclusive = no clear call, values can overlap the other calls; also: % is scaled to controls: 0 for no effect and ±100 for the full control effect
#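 Cells plated overnight at 1500 cells/well, then exposed to library compounds with dopamine controls for 90 minutes at 37 degrees C. DiscoveRx reagent added for 30–60 minutes at room temperature; luminescence read, quantitative HTS format.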
# ClpP mod: qHTS Assay for Activators of ClpP | AID 651965, 2013 | ATP-dependent Clp protease proteolytic subunit (Bacillus subtilis (strain 168)), P80244 | Potency, µM (series often up to 57.5 µM), for the others: at the top dose activity change, negative = active | purified B. subtilis ClpP, FRET peptide cleavage, 20 min | 340,000 compounds, 1.9% hits; active = well fitted falling curve with a large enough effect; inconclusive = small, poorly fitted or top-dose-only effect; inactive = no such curve, though single readings can be large or run the other way; also: potency is read from the fitted curve at half-maximal effect; the source files actives as falling curves though it sought activators and does not explain the sign; nearly all actives have a fitted effect of over 65% in size
#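 Purified B. subtilis ClpP, 10 microg/mL final in Tris/HCl pH8 with KCl, BSA, glycerol and Tween-20, cleaved an Abz/nitrotyrosine-quenched decapeptide. Fluorescence (ex 320, em 430) was read at 0 and 20 min at room temperature. Delta was normalized to 5.8 microM ADEP and DMSO/no-enzyme controls.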
# DT40 TDP1 CPT: DT40-hTDP1 cell growth loss with CPT; Potency, µM (doses to about 46.2 µM), for the others: at the top dose activity change, negative = growth inhibition, actives largely listed as inhibitors; chicken DT40 Tdp1-/-;hTDP1 cells + 20 nM CPT, ATP luminescence, 48 h; 420,000 compounds, 12% hits; also: potency is read from the fitted curve at half-maximal effect; % is scaled to controls: 0 for no effect and ±100 for the full control effect; nearly all actives have a fitted effect of over 55% in size
#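 Cell growth measured by CellTiter-Glo luminescence after a minimum 48 h, 37 C compound exposure with 20 nM CPT in Tdp1-knockout DT40 cells stably expressing hTDP1, seeded 400/well; qHTS titration format.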
# IL-1B inflam inh: inflammasome signaling inhibition, IL-1 beta readout; THP-1 LPS/ATP IL-1B secretion, AlphaLISA, 16 h; active compounds read low; activity change, % at 57.5 µM; 360,000 compounds, 4.7% hits; AID 743279; in the data active = activity change below about -50%; inconclusive = mostly about -30% to -49%; also: % is scaled to controls: 0 for no effect and ±100 for the full control effect
#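 Secreted IL-1B measured by AlphaLISA bead assay after 16 h compound exposure of THP-1 cells; compounds (final up to 57.5 uM) added 1 h before LPS (250 ng/mL) and ATP (1.25 mM) stimulation; lower signal means less secretion.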
# TDP1 cell noCPT: qHTS for Inhibitors of human tyrosyl-DNA phosphodiesterase 1 (TDP1): qHTS in cells in absence of CPT. DT40 Tdp1-/- hTDP1 cells, no CPT, ATP luminescence, 48 h. AID 686978, 2013. Potency, µM (highest dose often 46.2 µM), inactives show at the top dose activity change, negative = growth inhibition, actives largely listed as inhibitors. 420,000 compounds, 15% hits; also: potency is read from the fitted curve at half-maximal effect; % is scaled to controls: 0 for no effect and ±100 for the full control effect; nearly all actives have a fitted effect of over 55% in size
#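 Luminescent ATP content (CellTiter-Glo) served as the growth readout. Knockout chicken DT40 cells expressing human TDP1 were exposed to compounds without camptothecin for a minimum 48 hr at 37 °C.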
# DRD3 agonist: agonists of human D3 dopamine receptor | P35462 | AID 652048 | 410,000 compounds, 0.58% hits | D3R DiscoveRx beta-arrestin cells, luminescence, 90 min | max activation, %; in the data active = max activation above about 30%; also: 0% is about no effect
#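 Cells at 1500/well, incubated overnight, then treated with pinned compounds (dopamine as control) for 90 min at 37 degrees C. DiscoveRx reagent added for 30 - 60 minutes at room temperature; luminescence read.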
# * hit, by the source's call; ? = inconclusive; nt = no result given. Unless noted, calls follow the shape of the dose curve; as a rule, active = well fitted inhibition curve with a large enough effect; inconclusive = small, poorly fitted or top-dose-only effect; inactive = flat fitted curve, though single readings scatter.
SMILES,DRD3 antagonist,ClpP mod,DT40 TDP1 CPT,IL-1B inflam inh,TDP1 cell noCPT,DRD3 agonist
N#Cc1ccc(NC(=O)CNc2cc(S(=O)(=O)N3CCOCC3)ccc2NCC2CCCO2)cc1 (configuration not stated),10,0%,?,3,-21%,1
CC(=O)c1cccc(CN2CCCC(C(=O)c3ccc4c(c3)OCO4)C2)c1 (configuration not stated),-23,nt,2%,-18,?,-10
COc1ccccc1CNC(=O)CCn1c(=O)c2ccccc2n(CC(=O)Nc2ccc(C)cc2)c1=O,nt,?,?,nt,?,-16
COc1ccc2nc(Nc3nc4cc5c(cc4s3)OCO5)sc2c1,9,13µM*,?,38,7.3µM*,7
O=C(NCCN1C(=O)S/C(=C\c2ccc(OC(F)F)cc2)C1=O)c1cnccn1,9,11%,1.8µM*,?,2.1µM*,-2
O=C(CNC(=O)c1ccco1)N=Nc1c(O)n(CCc2ccccc2)c2ccccc12,0,1%,5.2µM*,128,3.7µM*,-12
CCOc1ccc(/C=C2\SC(=O)N(CCNC(=O)CN3C(=O)NC4(CCCC4)C3=O)C2=O)cc1OC,5,0%,-22%,-7,-25%,2
Cc1ccc(NC(=O)c2sc3ccccc3c2Cl)cc1,nt,44%,-23%,nt,-3%,3
CCCCCCCC(=O)NNC(=O)c1c(O)c2ccccc2[nH]c1=O,3,1%,?,-4,0%,3
COc1ccc(-c2onc(C)c2-c2cnn(-c3ccccc3)c2)c(O)c1,-9,nt,?,-18,21µM*,-14
Cc1ccc(S(=O)(=O)c2nnn3c2nc(N2CCC(C)CC2)c2cc(Cl)ccc23)cc1C,nt,3%,?,nt,21µM*,8
CC(C)(C)c1csc(NC(=O)c2ccc3nccnc3c2)n1,2,-12%,16µM*,0,18µM*,-11
CCCCOc1ccc(N(CC(=O)NCCOC)C(=O)CCC(=O)Nc2ccccn2)cc1,-21,-1%,-9%,0,-5%,3
CCNc1nc2c(c(=O)n(C)c(=O)n2C)n1Cc1ccc(Cl)cc1,-17,0%,3.7µM*,17,6.5µM*,4
CC(C)(C)OC(=O)NCCCC[C@H](NC(=O)c1nc[nH]c1C(=O)NC(c1ccccc1)c1ccccc1)C(=O)OC(C)(C)C,-23,-8%,15µM*,-7,?,-6
CN(C)C(=O)c1ccc(Nc2nnc(-c3ccc(O)cc3)c3ccccc23)cc1,-6,nt,?,-55*,?,-11
CC(C)Cn1c(-c2cccs2)nc2ccccc21,22,50%,16µM*,-12,?,-4
c1ccc(-c2csc3ncnc(N4CCN(Cc5ccc6c(c5)OCO6)CC4)c23)cc1,4,-4%,16µM*,10,7.3µM*,-8
CCOC(CCn1c(SCc2ccc([N+](=O)[O-])cc2)nc2ccccc2c1=O)OCC,-10,?,15µM*,?,13µM*,1
CCOc1ccc(N(CC(=O)NCCc2ccccc2)S(=O)(=O)c2ccccc2)cc1,-8,nt,-9%,6,-6%,-8
COCCCNC(=S)N/N=C/c1ccc(O)cc1,-29,-17%,-3%,-25,-20%,8
Cc1cc(=O)oc2cc(OCC(=O)N(C)C3CCS(=O)(=O)C3)c(Cl)cc12 (configuration not stated),4,4%,6%,54,3%,6
CCC(c1nnnn1-c1c(C)cccc1C)N1CCN(C/C=C/c2ccccc2)CC1 (configuration not stated),?,-1%,6.5µM*,-20,7.3µM*,-4
COc1ccc(CN2CC(C(=O)NCCCN3CCCCC3)CC2=O)cc1 (configuration not stated),4,1%,-1%,29,21%,0
O=C(NCc1ccco1)c1nn2c(C(F)(F)F)cc(-c3cccs3)nc2c1Cl,21,0%,0%,21,3%,2
SMILES,DRD3 antagonist,ClpP mod,DT40 TDP1 CPT,IL-1B inflam inh,TDP1 cell noCPT,DRD3 agonist
COc1ccccc1NC(=O)N1CCC(CN2CCc3ccccc3C2)CC1,nt,2%,-18%,nt,-21%,-24
Cc1ccc(N2C(=O)CCSC23C(=O)N(Cc2ccc(F)cc2)c2ccccc23)cc1 (configuration not stated),nt,-1%,8.2µM*,nt,8.2µM*,2
C=C(C)COc1ccc(-c2ncncc2-c2ccc(Cl)cc2)c(O)c1,19,-5%,-30%,-20,-20%,4
COc1ccc(-c2c(C)nn3c(N4CCN(c5ccccc5)CC4)cc(C)nc23)cc1OC,nt,-8%,?,nt,?,3
COc1ccc(OC)c(CCNC(=O)c2ccc(CS(=O)Cc3cccc(Cl)c3)o2)c1 (configuration not stated),-1,1%,23µM*,-7,21µM*,9
Cc1cc(C)n2nc(C(=O)N/N=C/c3cccs3)nc2n1,17,nt,-5%,-2,-1%,-5
COc1ccc(-n2c(SCCNCCO)nc3sc4c(c3c2=O)CCCC4)cc1,?,nt,?,-75*,?,-14
Cc1cc(=O)n2c(C(=O)Nc3ccc(F)c(Cl)c3)c(C(=O)Nc3cccc(C)c3C)sc2n1,nt,1%,?,nt,?,0
O=C(NC(=S)Nc1ccccc1Br)c1cccnc1,-9,2%,1%,0,?,-7
C=CC(=O)N1c2ccccc2Sc2ccc(NC(=O)OCC)cc21,?,-2%,?,-112*,29µM*,-9
O=C(CSc1cn(CC(=O)N2CCCC2)c2ccccc12)Nc1ccc(Cl)cc1,nt,-1%,?,nt,?,6
COc1ccc(F)cc1C(=O)C1CCCN(Cc2ccc(Oc3ncccn3)cc2)C1 (configuration not stated),-73*,nt,-24%,-6,?,-12

# Assay outcomes (PubChem)
